# High-throughput results (PubChem BioAssay)
# ST2 inh: blocks human ST2 binding to IL-33; Q01638; AlphaLISA ST2-Fc/biotin-IL-33 interaction, 1 h; inhibition, % for hits at 17 µM; 78,000 tested, 2.3% active; AID 1259354; in the data active = inhibition above about 30%
# Target sequence (Q01638 whole entry, looked up): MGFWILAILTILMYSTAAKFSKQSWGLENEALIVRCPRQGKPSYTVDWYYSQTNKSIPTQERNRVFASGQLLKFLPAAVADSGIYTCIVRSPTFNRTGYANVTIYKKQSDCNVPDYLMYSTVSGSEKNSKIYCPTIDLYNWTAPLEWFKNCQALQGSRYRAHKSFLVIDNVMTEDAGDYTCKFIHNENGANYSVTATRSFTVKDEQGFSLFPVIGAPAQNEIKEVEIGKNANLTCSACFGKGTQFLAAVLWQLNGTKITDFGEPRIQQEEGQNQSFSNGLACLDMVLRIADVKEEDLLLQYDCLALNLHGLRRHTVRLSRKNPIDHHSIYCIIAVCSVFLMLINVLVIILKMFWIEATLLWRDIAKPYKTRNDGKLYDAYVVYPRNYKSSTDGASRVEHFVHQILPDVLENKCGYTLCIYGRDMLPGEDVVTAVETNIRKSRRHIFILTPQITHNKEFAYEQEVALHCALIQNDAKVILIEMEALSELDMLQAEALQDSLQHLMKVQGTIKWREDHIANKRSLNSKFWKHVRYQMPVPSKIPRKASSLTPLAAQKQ
# An asterisk follows results filed as active; i = inactive; ! = a repeat was not active. The entries come from a sample that favours hits as a whole.
SMILES,ST2 inh
COc1ccc(CC(=O)NC(c2ccccc2)c2ccccc2)cc1,i
COc1ccc(S(=O)(=O)Cc2ccc(C(=O)NCCC(C)C)o2)cc1,i
O=C(NCCN1CCOCC1)Nc1ccc(Cl)cc1,i
O=C(Nc1nccs1)c1ccc2c(c1)C(=O)N(Cc1ccccc1)C2=O,i
COc1ccc(OCc2ccccc2F)c(/C=C2\C(=O)NN(c3ccccc3)C2=O)c1,35%*
O=C1/C(=C/c2c[nH]c3ccccc23)CC/C1=C\c1c[nH]c2ccccc12,i
C[C@@H]1O[C@@H](OC[C@H]2O[C@@H](OCCc3ccc(O)c(O)c3)[C@H](O)[C@@H](O[C@@H]3O[C@@H](C)[C@H](O)[C@@H](O)[C@H]3O)[C@@H]2OC(=O)/C=C/c2ccc(O)c(O)c2)[C@H](O)[C@H](O)[C@H]1O,i
Cc1c(Cl)c(C)c([N+](=O)[O-])c(O)c1C=Nc1ccc(C(=O)O)cc1,i
Cc1cc[n+](C2C(c3ccc([N+](=O)[O-])cc3)C(C#N)=C([S-])NC2(O)C2CC2)cc1 (stereo unspecified),59%*
CCCCOC(=O)Nc1ccccc1F,i
CCOC1=CC(c2ccc(F)cc2)Oc2ccccc21 (stereo unspecified),i
CCc1ccc(S(=O)(=O)N2CCCN(S(=O)(=O)c3ccc(CC)cc3)CC2)cc1,i
Cc1ccc(-c2csc(=Nc3ccccc3)n2CCCN(C)C)cc1,42%*
Cc1ccc2nc(C)c(C(=O)N[C@@H](Cc3ccc(O)cc3)C(=O)O)cc2c1,i
O=C(O)c1ccc(S(=O)(=O)N2CCCC2)cc1,35%*
CC1CCC(C(=O)NC(C(=O)Nc2ccc3c(c2)OCO3)C(C)C)CC1 (stereo unspecified),i
Cc1cc(C)cc(Oc2coc3cc(OC(=O)C(C)C)ccc3c2=O)c1,i
COc1c(Cl)cc(Cl)cc1C(=O)Nc1ccccc1N1CCOCC1,i
CCCCN(CC)S(=O)(=O)c1ccc(C(=O)Nc2nnc(-c3cccs3)o2)cc1,i
COc1cccc(NC(=O)CCCc2ccccc2)c1,i
Cc1ccc(C)c(NC(=O)CSc2cccc3cccnc23)c1,i
O=C1CC(c2nc(-c3ccccc3)cs2)C2(CCCCC2)O1 (stereo unspecified),i
CN(C(=O)Cc1ccccc1)c1ccccc1,36%*
Cc1ccccc1CSC1=NCCN1C(=O)C1CCCCC1,i
COC(=O)c1sc2ccccc2c1NC(=O)c1ccccc1F,i
SMILES,ST2 inh
Cc1[nH]n(-c2ccccc2)c(=O)c1C=Nc1cc([N+](=O)[O-])cc([N+](=O)[O-])c1,i
COc1ccc(-c2cc(C(=O)Nc3sc4c(c3C#N)CCCC4)no2)cc1OC,i
N#CC1=C(N)OC2=C(C(=O)CCC2)C1c1ccco1 (stereo unspecified),i
Cc1ccc(N2CC(NC(=O)Cc3ccc(F)cc3)CC2=O)cc1 (stereo unspecified),i
COc1ccc(/C=C2\CC(c3ccccc3)=CC2=O)cc1,52%*
COc1cc(/C=C2/C(=O)NN(c3ccc(C)c(Cl)c3)C2=O)cc(OC)c1OC,i
COc1ccc(CNc2ccccc2[N+](=O)[O-])cc1,38%*
O=C1Nc2cc(C(=O)N3CCCC3)ccc2N2CCCCC12 (stereo unspecified),i
CCOc1ccc(-c2nc3s/c(=C\c4ccc(OC)cc4OC)c(=O)n3n2)cc1,i
Oc1cccc(-c2cn(Cc3scnc3-c3ccccc3)nn2)c1,i
Cc1ccc2[nH]c3c(c2c1)CCCC3=O,i
Oc1ccccc1C=Nc1ccccc1-c1nnc2n1CCCCC2,i
CCOC(=O)c1sc(=Nc2ccc(C)cc2)n(CCN2CCOCC2)c1C,i
Cc1ccc(N=Cc2nc(-c3ccccc3F)oc2O)c(C)c1,33%*
Cc1cccc2nc3c(nc12)C(=O)c1ccccc1C3=O,32%*
CCCCC1C=CCN1C(=O)c1ccc(N2CC(=O)NC2=O)cc1 (stereo unspecified),i
COc1cc(/C=C/c2cc(O)cc(O)c2)ccc1O,i
CCCN1C(=O)/C(=C2\SC(N)=NC2=O)c2cc(Br)ccc21,33%*
COCc1cc(C)nc2sc(C(=O)c3ccccc3)c(N)c12,i
Cn1c(=O)cc(SCC(=O)NCCN2CCN(c3cccc(Cl)c3)CC2)c2ccccc21,i
COc1ccc2cc3cc(C(=O)NCc4ccc(C)cc4)sc3nc2c1,31%*
O=[N+]([O-])c1ccc(Sc2c(-c3ccccc3)nc3sccn23)cc1,32%*
CCN(CC)CCNC(=O)CN1C(=O)/C(=C\c2ccc(C(F)(F)F)cc2)Sc2ccccc21,37%*
Nc1ncnc(Oc2ccccc2)c1[N+](=O)[O-],i
O=C(c1cn2ccsc2n1)N1C[C@H]2C[C@H](O)[C@H](O)C[C@H]2C1,i
SMILES,ST2 inh
COc1ccc(CCNc2nnc(C)c(=O)[nH]2)cc1OC,i
Clc1nc(N2CCCCC2)nc(N2CCOCC2)n1,i
c1ccc2c(CN3CCCCC3CCn3ccnc3)ccnc2c1 (stereo unspecified),i
C=CC(C)(O)CCC1C(C)(O)CCC2C(C)(C)CCCC21C (stereo unspecified),i
COc1ccc(N(CC(=O)Nc2ccc(OC)c(OC)c2)S(C)(=O)=O)c(OC)c1,i
O=[N+]([O-])c1cc2c(cc1C=Nc1ccc(Cl)c(C(F)(F)F)c1)OCO2,i
O=C(C#Cc1ccc([N+](=O)[O-])cc1)c1ccccc1,33%*
C=C1C(=O)OC2C1CCC1(C)C(O)CC=C(C)C21 (stereo unspecified),i
CN(C)C(=O)N1CCC(C(=O)N2CCCC(Nc3ccc4c(c3)OCCO4)C2)CC1 (stereo unspecified),i
COc1ccccc1N1CCN(Cc2cc([N+](=O)[O-])c(O)c3ncccc23)CC1,34%*
COc1ccccc1C1SCCN1C(=O)c1cc2ccccc2oc1=O (stereo unspecified),i
O=C(NC(=O)c1ccccc1)Oc1ccc([N+](=O)[O-])cc1,i
O=C1c2c(O)ccc(O)c2C(=O)c2c(NCCNCCO)ccc(NCCNCCO)c21,82%*
O=C(Nc1ccc(S(=O)(=O)N2CCCCC2)cc1)C(F)(F)F,i
COc1ccc(OCCSc2nc3ccccc3n2CCC(=O)O)cc1,i
CCCCNc1nc2c(c(=O)n(C)c(=O)n2C)n1Cc1ccccc1Br,i
Cc1cc2cc(NC(=O)c3ccc(CN4CC[C@H](O)C4)cc3)ccc2o1,i
CCN(C(=O)c1ccco1)c1ccccc1,i
O=C(O)c1ccc(CN2CCN(c3ccc([N+](=O)[O-])cc3)CC2)cc1,i
Cc1ccc(Nc2cc(C)nc(Nc3ccc(NC(=O)CC(C)(C)C)cc3)n2)cc1,i
O=C(Oc1cc(O)c2c(c1)O[C@@H](c1ccc(O)c(O)c1)[C@H](O)C2)c1cc(O)c(O)c(O)c1,i
O=C(O)c1c(NC(=O)c2cccc3ccccc23)sc2c1CCCC2,i
Cc1ccc(C2c3nc[nH]c3CCN2Cc2cc(C)ccc2O)cc1 (stereo unspecified),i
COc1ccc(F)c(CNC2CC(=O)N(C3Cc4ccccc4C3)C2)c1 (stereo unspecified),i
